Assay outcomes: PubChem BioAssay, Broad Institute
FGF22 binding = binders of human FGF22 protein, primary screen, FGF22 synaptogenesis inhibitor project, biophysical, thermal shift, single point. Fibroblast growth factor 22 (Homo sapiens), Q9HCT0. recombinant FGF22 thermal shift, SYPRO orange fluorescence; percent of sucrose octasulfate shift, DMSO zero. activity (Tm shift, normalised), % at 9.99 µM. 1.5% of 340,000 active;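 active = mean Tm shift, scaled 0 neutral to 100 positive control, at about 1.3% or above, every replicate too, limit read from the data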
Target sequence (Q9HCT0 whole entry, looked up): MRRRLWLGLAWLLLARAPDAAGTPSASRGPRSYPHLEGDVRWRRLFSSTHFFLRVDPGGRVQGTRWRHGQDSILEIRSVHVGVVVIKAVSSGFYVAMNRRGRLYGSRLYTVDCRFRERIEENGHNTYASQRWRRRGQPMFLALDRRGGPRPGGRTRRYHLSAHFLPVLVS
SIRT5 block = SIRT5 desuccinylase inhibitors, primary screen, biochemical, fluorescence imaging, single point, set 5; inhibition, % at 15 µM; Purified SirT5, succinyl-peptide AMC, trypsin-coupled fluorescence; NAD-dependent protein deacylase sirtuin-5, mitochondrial (Homo sapiens), Q9NXA8; 1.1% of 330,000 active; in the data active = inhibition above about 15%
Target sequence (Q9NXA8 whole entry, looked up): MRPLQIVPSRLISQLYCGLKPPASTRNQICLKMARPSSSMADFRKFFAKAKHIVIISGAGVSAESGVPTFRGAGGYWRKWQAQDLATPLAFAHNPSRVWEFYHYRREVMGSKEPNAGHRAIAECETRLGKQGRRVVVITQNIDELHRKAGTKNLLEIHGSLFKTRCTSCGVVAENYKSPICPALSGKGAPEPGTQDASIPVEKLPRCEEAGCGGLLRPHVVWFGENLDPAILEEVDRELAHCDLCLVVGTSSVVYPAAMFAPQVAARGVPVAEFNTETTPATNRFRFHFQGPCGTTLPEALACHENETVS
Casp6 inh = human caspase-6 inhibitors, primary screen, biochemical, VEID-R110 fluorescence, single point, set 2 | P55212 | purified caspase-6, Z-VEID-R110 cleavage fluorescence | inhibition, % at 12.5 µM | 0.53% of 350,000 active | AID 686996, 2013;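 active = mean inhibition across replicates at least about 35%, with every replicate also reaching that limit, limit read from the data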;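 also: 0% = median of neutral control wells and 100% = no fluorescence left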
ERAP1 HTS inh = human ERAP1 aminopeptidase inhibitors, primary screen, biochemical, single point, plate reader. inhibition, % at 10.7 µM. 0.15% of 340,000 active. recombinant ERAP1, Leu-AMC fluorescence, 60 min. Endoplasmic reticulum aminopeptidase 1 (Homo sapiens), Q9NZ08. AID 652197, 2013;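 active = mean replicate inhibition of at least 30%, or all replicates individually reaching that 30% level; inactive = mean below 30% and not every replicate reaching it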;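 also: 0% = neutral control wells and 100% = L-leucinethiol positive control wells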
* = called active by the depositor; x = not tested or not shown. Rows were chosen to be rich in hits. Some 3.1% of all compounds tested hit in one or more screens of this group.

SMILES	FGF22 binding	SIRT5 block	Casp6 inh	ERAP1 HTS inh
Cn1cnc(S(=O)(=O)N[C@H]2CC[C@@H](CC(=O)Nc3ccc(-c4ccccc4)cc3)O[C@@H]2CO)c1	0	0	1	1
C[C@@H]1CCCCO[C@@H](CN(C)Cc2ccncc2)[C@H](C)CN([C@@H](C)CO)C(=O)c2cc(NC(=O)Nc3ccc4c(c3)OCO4)ccc2O1	0	-5	0	2
CCNC(=O)C[C@H]1CC[C@H](NC(=O)C2CCOCC2)[C@H](CO)O1	0	2	-4	-1
CCc1c(C)nn(C(=O)/C(C#N)=C\N(C)C)c1C	0	16*	3	x
C[C@@H]1CN([C@H](C)CO)C(=O)c2c(c3ccccc3n2C)-c2ccccc2CO[C@@H]1CN(C)S(=O)(=O)c1ccc(Cl)cc1	0	19*	-1	2
O=[N+]([O-])c1cc(F)c2cccnc2c1O	0	-1	92*	4
Cc1cccc(OCC(=O)N/N=C2/SCC(=O)N2Cc2ccco2)c1	43*	-2	-4	-7
O=C(COC(=O)CSc1ccc(Br)cc1)NCc1ccco1	0	2	-47	-3
COc1cccc(S(=O)(=O)N[C@@H]2CC[C@H](CCNC(=O)Nc3cc(F)ccc3F)O[C@@H]2CO)c1	0	0	-169	-1
C[C@H](CO)N1C[C@H](C)[C@H](CN(C)S(=O)(=O)c2ccc(F)cc2)OCCCC[C@H](C)Oc2ccc(NC(=O)Nc3ccccc3)cc2C1=O	0	x	x	x
CO[C@H]1CC[C@H]2CCOc3ccc(C#N)cc3C(=O)N(C)C[C@@H](OC)[C@H](C)C(=O)N(C)C[C@@H]1O2	0	2	12	-4
CCOc1ccccc1NC(=O)c1cnccn1	0	3	-2	4
Cc1cc(=O)[nH]c(/N=C(\N)Nc2ccc3c(c2)OCCO3)n1	44*	-1	1	1
CO[C@@H]1CN(C)C(=O)c2ccc(NC(C)=O)cc2OC[C@@H](C)N(C(=O)Cc2ccccn2)C[C@@H]1C	-1	0	-3	4
Cc1ccc(C)n1-c1ccc(C(=O)Nc2ccccc2)cc1	43*	1	-1	-4
CCOC(=O)C1=C(O)/C(=C/c2ccc(OCC(=O)O)c(OCC)c2)SC1=Nc1ccccc1	43*	-4	2	11
C[C@H](CO)N1C[C@H](C)[C@@H](CN(C)C(=O)Nc2ccc(F)cc2)OCCCC[C@H](C)Oc2ccc(NC(=O)Nc3ccc(C(F)(F)F)cc3)cc2C1=O	1.2*	-2	-1	-3
COc1ccc(S(=O)(=O)Nc2ccc3c(c2)CC(=O)N([C@@H](C)CO)C[C@@H](C)[C@H](CN(C)CC2CCCCC2)O3)cc1	0	24*	-2	1
CCOc1ccc(C(=O)Nc2cc(NC(=O)c3ccc(OCC)c(Cl)c3)cc(C(=O)O)c2)cc1Cl	0	15*	32	7
COc1ccc(C2/C=C\CN(Cc3ccncc3)CC(=O)N2Cc2ccc(F)cc2)cc1 (stereo not given)	0	16*	1	3
C1CC2CN(c3nc4nonc4nc3N3CCSCC3)CCN2C1 (stereo not given)	44*	2	-1	0
O=C1CNC[C@@H]2[C@@H](c3ccc(-c4ccccc4F)cc3)[C@H](CO)N12	x	-1	-1	1
CNC[C@@H]1Oc2ncc(-c3ccccc3C)cc2C(=O)N([C@H](C)CO)C[C@H]1C	0	-1	1	3
O=S(=O)(NN1CCOCC1)c1cc(Cl)cc(Cl)c1O	0	-4	-1	37*
CC1=C(C(=O)OC(C)C)C(c2ccc(O)cc2)NC(=O)N1 (stereo not given)	0	-6	-3	-4
SMILES	FGF22 binding	SIRT5 block	Casp6 inh	ERAP1 HTS inh
CCc1nc2ccc(C(=O)N3CCN(CC)CC3)cc2nc1CC	43*	-1	-5	-2
CC(=O)N1CCOc2ccc(S(=O)(=O)NCCc3ccc(S(N)(=O)=O)cc3)cc21	0	-3	-2	2
CC1(C)CC(=O)C2=C(C1)c1c(ccc3ccccc13)NC2c1cc([N+](=O)[O-])cc([N+](=O)[O-])c1O (stereo not given)	0	17*	20	3
C[C@H](CO)N1C[C@H](C)[C@H](CN(C)Cc2ccc(C(=O)O)cc2)OCCCC[C@H](C)Oc2ccc(NC(=O)Nc3ccccc3)cc2C1=O	0	0	0	-10
O=C(COc1ccccc1)NCC(=O)N/N=C/C=C/c1ccccc1	0	20*	-1	-1
CCC(=O)N1[C@H](CO)[C@H](c2ccc(-c3ccccc3)cc2)[C@H]1CN(CC)C(C)=O	0	30*	-3	-1
COc1cc([C@H]2Oc3c(OC)cc(CCCO[C@@H]4O[C@H](CO)[C@@H](O)[C@H](O)[C@H]4O)cc3[C@@H]2CO)ccc1O	0	25*	-1	2
Cc1cc(C(=O)NNC(=O)/C=C/c2ccco2)c(C)o1	0	2	52*	0
COc1ccc(NC(=O)Nc2ccc3c(c2)C(=O)N([C@@H](C)CO)C[C@@H](C)[C@@H](CN(C)C(=O)NC2CCCCC2)O3)cc1	-1	-2	1	6
C[C@@H]1CCCCO[C@@H](CN(C)S(=O)(=O)c2ccc(F)cc2)[C@@H](C)CN([C@H](C)CO)C(=O)c2cc(NC(=O)Nc3ccc4c(c3)OCO4)ccc2O1	0	0	-1	0
O=C(O)C1Cc2ccccc2CN1C(=O)COc1ccc(Cl)cc1 (stereo not given)	43*	5	20	1
CSc1cccc(CN2CCN(Cc3ccc(F)c(F)c3)C(CCO)C2)c1 (stereo not given)	0	16*	-2	13
Cc1ccc(S(=O)(=O)Nc2ccc3c(c2)C(=O)N([C@H](C)CO)C[C@H](C)[C@H](CN(C)S(=O)(=O)c2ccc(Cl)cc2)OCCCC[C@H](C)O3)cc1	-1	x	x	x
OC(CSc1ccccn1)CC(O)c1ccccc1 (stereo not given)	0	-1	-3	-1
CNC[C@@H]1OCCCC[C@H](C)Oc2ccc(NC(=O)c3ccccc3)cc2C(=O)N([C@@H](C)CO)C[C@H]1C	0	2	1	2
Clc1ccc(-c2cc(C3CCNCC3)[nH]n2)cc1	43*	0	-5	-6
COc1cc(CCCN2C(=S)NC[C@H]2Cc2ccc(O)cc2)cc(OC)c1OC	0	32*	-2	-2
C[C@@H]1CN([C@@H](C)CO)S(=O)(=O)c2ccc(C#Cc3ccncc3)cc2O[C@H]1CN(C)C(=O)Nc1ccc2c(c1)OCO2	0	8	-2	-1
C[C@H](CO)N1C[C@H](C)[C@H](CN(C)Cc2ccncc2)OCCCC[C@H](C)Oc2ccc(NC(=O)Nc3ccc4c(c3)OCO4)cc2C1=O	0	-7	-2	-1
O=C(c1ccncc1)N1C[C@@H]2[C@H](c3ccccc31)[C@H](CO)N2C(=O)Nc1cccc(F)c1	-1	18*	-1	-1
CCNC(=O)C[C@H]1CC[C@@H]2[C@@H](COc3ccc(NC(=O)c4cscn4)cc3C(=O)N2C)O1	0	3	0	-4
CCn1c(=O)c(-c2cc(=O)[nH][nH]2)c(O)c2ccccc21	0	12	6	-5
OCCNCCSc1ccc(Cl)cc1	43*	0	-7	3
O=C(Nc1cc(F)ccc1F)N1CC(=O)N2[C@@H](CO)[C@H](c3ccc(C#CC4CCCCC4)cc3)[C@@H]2C1	0	18*	-1	-3
O=C(CN1C(=O)NC2(CCCCC2)C1=O)Nc1cccc(S(=O)(=O)N2CCCC2)c1	0	-1	5	0
